PubChem BioAssay (NCI)
About 83,000 compounds went through this panel and 20% of them were active in at least one assay; those are over-represented in the sample as a whole.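 Growth was measured after 48 h exposure to one concentration of compound in 96-well plates. Values under 10 count as active.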 Unmarked numbers belong to inactive results. The source made the active and inactive calls.

Tested on: MDA-MB-468 breast
Test: NCI-60 one-dose screen, 48 h (100 = growth as untreated, 0 = no growth, -100 = all killed)
Conditions: 10 µM unless noted

Row | SMILES | growth
1 | O=[N+]([O-])c1ccc(Cl)c(S(=O)(=O)O)c1 | 112%
2 | Cc1cccc2nnc(-c3ccccc3)n12 | 106%
3 | CCCCCCCCCCCCCCCCCC1=NC(C)(C)CN1C(C)(C)CO | -100% (active)
4 | CCCC/C=C/[C@@H]1C[C@H]1CCO | 96.1%
5 | Clc1cccc(CNc2c3ccccc3nc3ccccc23)c1 | -18.4% (active)
6 | O=[N+]([O-])c1ccc(N=Nc2ccc(O)cc2O)cc1 | -4.48% (active)
7 | CC(C)(C)Nc1nc2c(OCCc3ccccc3)cccn2c1-c1ccc(O)cc1 | 26%
8 | CCCCOc1ccc(NC(=O)n2nc(NC(C)=O)c3cc(NC(C)=O)ccc32)cc1 | 111%
9 | COc1cnc2c(c1)C(=O)c1c-2n(CCCN2CCCC2)c(=O)c2cc(Cl)ccc12 | 50.4%
10 | N#Cc1c(N)nc(N)nc1Nc1ccc(Br)cc1 | 89.6%
11 | CCOC(=O)C(CNc1ccccc1)C(=O)OCC | 93.3%
12 | Cc1ccc(NC(=O)NC2CCCCC2)cc1 | 93.5%
13 | Cc1cccc2c(=O)c3c(sc12)c(N1CCNCC1)nc1ccccc13 | 65.4%
14 | CCOC(=O)/C(C)=C\c1ccc(OC)c(OC)c1 | 103%
15 | COc1ccc(CSc2nnc(SCC(=O)Nc3ccc(Cl)cc3)s2)cc1 | 91.1%
16 | COc1ccc(C2=CN3CC=CCC3CC2=O)cc1 (stereo not given) | 107%
17 | O=C1CN2CCC1C/C2=C\c1ccnc2c(Cl)cccc12 (stereo not given) | 90.8%
18 | CC(C)N1CCN(c2ccc(OC[C@H]3CO[C@](Cn4cncn4)(c4ccc(Cl)cc4Cl)O3)cc2)CC1 | 78.9%
19 | COc1ccc(-c2cc(/C=C3\C(=O)Nc4ccc(Cl)cc43)[nH]n2)cc1 | 41.7%
20 | O=C(c1cccs1)c1ccccc1Cc1ccccc1 | 100%

Row | SMILES | growth
21 | O=C1NN(C(=O)c2ccccc2)C(c2ccc(Cl)c(Cl)c2)=C/C1=C\c1ccccc1[N+](=O)[O-] | 53.9% [6.75 µM]
22 | Cc1ccc(S(N)(=O)=O)cc1Cl | 111%
23 | CCN(CC)c1ccc(C(=O)c2ccc(N(CC)CC)cc2)cc1 | -36% (active)
24 | Cc1cccc(NCS(=O)(=O)O)c1 | 93.7%
25 | CCN(CC)CCOC(=O)c1ccc(N=Nc2ccc(O)c(OC)c2)cc1 | 94%
26 | COc1ccc(-c2c(-c3nc4ccc(N5CCOCC5)cc4[nH]3)[nH]c(C)c2C(C)=O)cc1 | 23.1%
27 | CCCCc1n(Cc2ccc3ccccc3c2)cc[n+]1Cc1ccc2ccccc2c1 | -55.2% (active)
28 | CN1C(=O)N(C)C2C1NN=c1s/c(=C\C=C\c3ccccc3)c(=O)n12 (stereo not given) | 13.9%
29 | Cc1ccc(S(=O)(=O)NCN2C(=O)c3ccccc3C2=O)cc1 | 93.6%
30 | C#CCOc1cccc(Nc2ncnc3ccc(NC(=O)CCl)cc23)c1 | -54% (active)
31 | COC(=O)C(Cc1cn(C(C)=O)c2ccccc12)P(=O)(OC)OC (stereo not given) | 101%
32 | Cc1cccc(C)c1NC(=O)CN(CC(C)C)CC(O)COc1ccccc1 (stereo not given) | 94.5%
33 | CCC(CC)COC(=O)c1ccc(O)c(O)c1 | 80.6%
34 | O=C(Nc1ccncc1)C(=O)c1cn(S(=O)(=O)c2ccc(Br)cc2)c2ccccc12 | 6.9% (active)
35 | CC[C@@H]1C(=O)N(C)c2cnc(Nc3ccc(C(=O)NC4CCN(C)CC4)cc3OC)nc2N1C1CCCC1 | -33.3% (active)
36 | Cc1c(Cn2cc(COc3ccc(Br)cc3)nn2)c(C)c(Cn2cc(COc3ccc(Br)cc3)nn2)c(C)c1Cn1cc(COc2ccc(Br)cc2)nn1 | 109%
37 | O=C(C(=O)N1CCOCC1)c1ccc(O[C@H]2O[C@H](CO)[C@@H](O)[C@H](O)[C@@H]2O)cc1 | 97.5%
38 | O=S(=O)(NCCNc1cc(-c2cn(-c3ccccc3)nc2-c2cccc(O)c2)ccn1)c1ccccc1 | 34.2%
39 | O=C1N[C@@H]2NC(=[N+]3CCOCC3)N[C@@H]2N1 | 99.6%
40 | CC(C1=C(CN(C(=O)Cc2cn(-c3ccccc3)nc2-c2ccc(Cl)cc2)C(C)C)Cc2ccccc21)c1ccccn1 (stereo not given) | 43.8%
